# Shown are actives, neighbours in structure and some others; about 3.9% of the full set was active somewhere.
# SUMO Mot1 rescue: yeast Mot1-301 growth rescue at high temperature, primary screen, SUMOylation pathway inhibitor project, S. cerevisiae, ATP luminescence, 38.5C. growth rescue, % at 18.8 µM. 320,000 compounds, 1% hits. S. cerevisiae Mot1-301 growth rescue; percent above DMSO median, 100 means doubled;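 active = every valid replicate shows activation above 250% relative to neutral control wells; inactive = the rest, any valid replicate at or below 250%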;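 also: OY570 slx delta 5 strain wells were the positive control but not used for scaling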
# CDK5 inh: inhibitors of human CDK5/p35 kinase, primary screen, biochemical, single concentration. Cyclin-dependent kinase 5 (Homo sapiens) + Cyclin-dependent kinase 5 activator 1 (Homo …. Recombinant CDK5/p35, ADP-Glo luminescence, 60 min. AID 488839, 2010. inhibition, % at 10 µM. 330,000 compounds, 0.01% hits;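 active = highest replicate inhibition of at least 50% and at least 75% of replicates reaching 50%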;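 also: plate controls were DMSO neutral control for no effect and GW8510 at 10 µM for full effect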
# NSD2 HMT inh: NSD2 histone methyltransferase inhibitors, primary screen, biochemical, AlphaScreen, single concentration, set 2 | Histone-lysine N-methyltransferase NSD2 (Homo sapiens), O96028 | NSD2 peptide methylation, 120 min | inhibition, % at 12.5 µM | 310,000 compounds, 0.54% hits | AID 743445, 2014; in the data active = inhibition above about 50%
# Glyco luc inh: increase of ERlucT glycosylation luciferase signal, primary screen, N-linked glycosylation inhibitor project, D54 ERlucT cells, luminescence, set 2; D54 ERlucT glycosylation luciferase reporter, 24 h; percent of 100 nM tunicamycin response; reporter increase, % at 12.5 µM; 360,000 compounds, 0.23% hits; AID 588692, 2011;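 active = mean luciferase reporter signal, scaled so untreated is 0 and the glycosylation-blocking control 100, at or above a set limit in every replicate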;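 also: luciferase carries N-glycosylation sites so blocking glycosylation raises the light; 0% = median of neutral control wells and 100% = median of 100 nM tunicamycin wells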
# ALR inh: inhibitors of human ALR sulfhydryl oxidase, primary screen, biochemical, H2O2 detection, HRP-luminol luminescence, single point; 290,000 compounds, 3.8% hits; purified ALR, DTT oxidation; inhibition, % (concentration not given with the values);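 active = mean replicate inhibition above about 79%, with every replicate also reaching it, limit read from the data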
# Target sequence (P55789 whole entry, looked up): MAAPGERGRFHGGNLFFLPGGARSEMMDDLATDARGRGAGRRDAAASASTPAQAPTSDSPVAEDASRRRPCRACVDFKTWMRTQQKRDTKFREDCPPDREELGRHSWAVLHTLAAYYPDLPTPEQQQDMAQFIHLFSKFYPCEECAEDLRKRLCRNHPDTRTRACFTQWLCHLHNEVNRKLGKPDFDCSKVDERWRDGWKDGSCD
# CASP6 VEID inh: human caspase-6 inhibitors, primary screen, biochemical, VEID-R110 fluorescence, single point, set 2; purified caspase-6, Z-VEID-R110 cleavage fluorescence; inhibition, % at 12.5 µM; 350,000 compounds, 0.53% hits; AID 686996, 2013;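 active = mean inhibition across replicates at least about 35%, with every replicate also reaching that limit, limit read from the data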;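 also: 0% = median of neutral control wells and 100% = no fluorescence left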
# Target sequence (P55212 24-179 limits assumed): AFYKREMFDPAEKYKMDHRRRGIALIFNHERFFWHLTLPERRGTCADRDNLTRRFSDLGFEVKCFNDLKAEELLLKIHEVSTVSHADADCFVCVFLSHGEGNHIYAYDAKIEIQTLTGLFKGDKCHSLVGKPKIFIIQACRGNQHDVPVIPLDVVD
# Target sequence (P55212 194-293 limits assumed): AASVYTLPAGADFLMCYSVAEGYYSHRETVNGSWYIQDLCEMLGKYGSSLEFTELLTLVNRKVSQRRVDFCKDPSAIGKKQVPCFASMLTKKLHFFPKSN
# The depositor's hits bear a star; x = no result shown.
SMILES,SUMO Mot1 rescue,CDK5 inh,NSD2 HMT inh,Glyco luc inh,ALR inh,CASP6 VEID inh
COc1cc(/C=C/c2cc(C(=O)O)c3ccccc3n2)cc(OC)c1O,-6,1,0,0,99*,0
C/C(=N\Nc1ccc(Cl)cc1)c1c(O)cc(C)oc1=O,332*,1,0,1,99*,0
C/C(=N\NC(=O)c1cccs1)c1c(O)cc(C)oc1=O,19,0,-2,-1,12,0
CCCc1cc(=O)[nH]c(SCC(=O)c2ccc3c(c2)NC(=O)CO3)n1,10,0,0,0,97*,1
COc1ccc(-c2nc(CS(=O)CC(=O)NCCC3=CCCCC3)c(C)o2)cc1 (centres undefined),-8,-8,x,-1,99*,0
Cc1ccn(CC(=O)N2CCCC(N3CCN(c4cccc(Cl)c4)CC3)C2)n1 (centres undefined),151,-2,-3,3,99*,-4
COc1ccc2c(c1OC)C(=O)N(c1cccc(NC(C)=O)c1)C2,-16,2,-2,0,97*,2
Cc1cnc(NC(=O)CSC(=S)N2CCOCC2)s1,2,0,0,0,97*,-4
Nc1ccc2nc(N3CCOCC3)sc2c1,3,1,2,-2,99*,-1
CCOc1ccc(S(=O)(=O)NCCC(=O)NCCc2ccc(OCC)c(OCC)c2)cc1,34,-1,-2,1,3,1
O=C(C[C@@H]1C[C@@H]2c3cc(NS(=O)(=O)c4ccc(F)cc4)ccc3O[C@@H]2[C@H](CO)O1)NCCc1ccccc1,x,x,x,x,x,0
COc1ccc(N2C(=O)CC(Sc3n[nH]c(-c4cccc(C)c4)n3)C2=O)cc1 (centres undefined),78,x,1,2,99*,0
CCn1c(-c2nn(C)c(C)c2Cl)n[nH]c1=S,-12,2,1,2,x,x
CCN(CC)c1cccc(OC2=NS(=O)(=O)c3ccccc32)c1,-7,0,x,-1,99*,x
Cc1cc(C)c2c(=O)n(CC(=O)N3CCC(N4CCCCC4)CC3)sc2n1,-13,-1,x,2,22,-42
O=C1c2cccc3cccc(c23)C(=O)N1CCN1CCN(CC(O)COc2ccccc2)CC1 (centres undefined),-12,x,3,2,0,x
C=C(C)C(=O)Nc1cccc(C2=NOC3(C2)C[C@@H](C(N)=O)N(C(=O)CCCCC)C3)c1 (some centres undefined),-15,-2,x,x,-1,59*
C[C@H]1CN([C@@H](C)CO)C(=O)c2cccc(NS(=O)(=O)c3ccccc3)c2O[C@H]1CN(C)Cc1ccccc1,x,x,x,x,x,0
CCN1C(=O)CC(N2CCC(Nc3ccc(OC)cc3)CC2)C1=O (centres undefined),3,-1,-3,1,98*,x
COc1ccc(NC(=O)CN2C(=O)S/C(=C/c3cccn3-c3ccc(C(=O)O)cc3)C2=O)cc1,0,-1,39,1,21,72*
CCc1ccc(NC(=O)Nc2cccs2)cc1,11,0,1,-10,3,x
COc1cc2c(cc1O)C=[N+](Cc1cccc(OC(F)(F)F)c1)CC2,x,x,x,x,x,-6
COC(=O)NC(=C(Cl)Cl)S(=O)(=O)c1ccccc1,1,0,5,51*,-17,x
COc1ccc(NC2=CC(c3ccccc3)N(c3ccc(OC)cc3)C2=O)cc1 (centres undefined),162,x,-2,6,-13,1
C[C@@H]1CN([C@@H](C)CO)C(=O)c2cc(C3=CCCC3)cnc2O[C@@H]1CN(C)S(=O)(=O)c1cn(C)cn1,x,x,x,x,x,2
SMILES,SUMO Mot1 rescue,CDK5 inh,NSD2 HMT inh,Glyco luc inh,ALR inh,CASP6 VEID inh
COc1cc(/C=C/CN2CCN(Cc3ccc(C)o3)C(CCO)C2)ccc1O (centres undefined),-13,-2,6,0,98*,-3
CO[C@@H]1CN(C)C(=O)c2cc(NC(C)=O)ccc2OC[C@H](C)N(Cc2ccc(F)cc2)C[C@@H]1C,x,x,x,x,x,2
CC(C)c1cc(C(N)=O)c(NC(=O)C2CCC2)s1,0,0,1,3,97*,6
CC(=O)OCC1=C(C(=O)O)N2C(=O)[C@@H](NC(=O)CSc3ccncc3)[C@H]2SC1,x,-2,8,1,x,38*
CN(C)Cc1c(O)ccc2occ(C(=O)c3ccccc3)c12,2,0,27,0,-50,x
CCNC(=S)N/N=C1\CCCCc2ccccc21,-4,0,0,1,7,-2
O=C1CSC(c2ccccc2)N1c1ccc([N+](=O)[O-])cc1 (centres undefined),283,-1,1,0,99*,-2
N#Cc1ccsc1NC(=O)CN1CCN(c2ccccc2O)CC1,11,0,1,-1,99*,x
O=C(NN1C(=O)CSC1=S)C(=O)NN1C(=O)CSC1=S,-22,-14,-340,3,42,51*
CC(C)CC(NC(=O)C(CC(C)C)NC(=O)OC(C)(C)C)C(N)=O (centres undefined),7,1,x,-1,1,x
CN(CC(=O)Nc1ccc(F)c(F)c1F)C(=O)CCc1nc2sc3c(c2c(=O)[nH]1)CCCC3,10,-5,1,-1,-7,42*
Cc1ccn2c(NC(=O)c3cccs3)c(-c3ccccc3)nc2c1,10,x,-1,1,-1,x
Cn1c(C(=O)NCc2cccnc2)cc2sc(Cl)cc21,-11,2,3,2,94*,-3
O=C(C[C@H]1CC[C@@H]2[C@H](COC[C@H](O)CN2CC2CCCCC2)O1)NCc1ccc(Cl)cc1,x,x,x,x,x,0
CCc1ccc(/C=N/Nc2ncnc3nc[nH]c23)cc1,x,-2,-3,-13,81*,1
CCOc1ccc(Nc2ccc(N)c(S(=O)(=O)O)c2)cc1,x,-15,x,1,x,92*
COc1ccc(N2CCN(C(=O)c3ccc4[nH]c(C)c(C)c4c3)CC2)cc1,-7,0,21,0,40,10
Cc1c(C(=O)Nc2ccc(S(=O)(=O)Nc3ncccn3)cc2)oc2ccc(Cl)cc12,-1,-4,-1,1,1,-3
COc1cc(/C=C/CN2CCN(CCC(C)C)C(CCO)C2)ccc1O (centres undefined),5,-1,2,0,94*,-10
COc1ccc(CN(C)S(=O)(=O)c2nnc(NC(=O)c3cccc(OC)c3)s2)cc1,5,0,1,2,2,-4
Cn1cnnc1SCC(=O)Nc1ccccc1,7,-1,x,4,-15,-1
Cc1ccc(SCC(=O)N(C)C2CCS(=O)(=O)C2)cc1 (centres undefined),399,0,7,3,-3,1
Cc1ccc(-c2cn3cccnc3n2)cc1,3,1,1,-1,-10,-1
Cc1ccc(S(=O)(=O)Nc2ccc(N3CCCCC3)cc2)cc1,27,0,12,-2,98*,5
N#Cc1ccccc1S(=O)(=O)N1CCN(C(=O)Cc2coc3cc(O)ccc23)CC1,-12,-1,1,-1,99*,1

# High-throughput results deposited in PubChem by Broad Institute.
